The source of these data is PubChem BioAssay (NCI).

About 83,000 compounds went through this panel and 20% of them were active in at least one assay; those are over-represented in the sample as a whole.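 Compound tested at a single concentration for 48 hours in 96-well plates; a percent growth value below 10 was scored as active.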 Values without a mark were called inactive. Calls of active or inactive are those of the source.

Some test systems named below: DU-145 prostate; K-562 leukemia; MALME-3M melanoma; MDA-MB-231 breast; RXF 393 renal; SF-268 CNS; SF-295 CNS; SF-539 CNS; UACC-257 melanoma; M14 melanoma; HCT-15 colon; HT29 colon; SNB-75 CNS; SNB-19 CNS; U251 CNS; PC-3 prostate; SK-MEL-5 melanoma; UACC-62 melanoma; LOX IMVI melanoma; SK-MEL-28 melanoma.
Experiment in all cases: NCI-60 one-dose screen, 48 h (100 = growth as untreated, 0 = no growth, -100 = all killed)
What all share (settings): 10 µM unless noted

Turning to `O=C(Nc1ccc(Oc2ccc(F)cc2)c(Cl)c1)c1cccnn1`, the growth in the test with DU-145 prostate was 76.7%; with K-562 leukemia it was 55.5%; with MALME-3M melanoma, 105%; in the test with MDA-MB-231 breast it was 88.1%; in the test on RXF 393 renal, 82.6%; in the test with SF-268 CNS, 80.4%. For the same compound, the growth in the test on SF-295 CNS is 73.4%; in the test on SF-539 CNS, 85.5%; in the test on UACC-257 melanoma, 64.3%; with M14 melanoma, 114%; in the test with HCT-15 colon, 77.6%; with HT29 colon, 76.7%. Further, the growth with SNB-75 CNS was 87.8%; in the test on SNB-19 CNS, 66.2%; with U251 CNS, 62.9%; in the test on PC-3 prostate it was 64.4%; in the test on SK-MEL-5 melanoma, 30.7%; in the test with UACC-62 melanoma, 62.5%. Further, the growth in the test with LOX IMVI melanoma is 72.8%.
With `C=C(CN=[N+]=[N-])[C@@H]1CC[C@]2(C)[C@H](CC[C@@H]3[C@H]4[C@H]5OC(=O)[C@@]4(CCC5(C)C)CC[C@]32C)[C@@]1(C)CCC#N`, the growth in the test on DU-145 prostate is 98.2% [100 µM]; with K-562 leukemia it was 45.6% [100 µM]; with MALME-3M melanoma it was 90.1% [100 µM]; with MDA-MB-231 breast it was 48.9% [100 µM]; in the test on RXF 393 renal, 108% [100 µM]; in the test with SF-268 CNS it was 92.9% [100 µM]. Moreover, the growth in the test with SF-295 CNS is 96.7% [100 µM]; in the test on SF-539 CNS, 88% [100 µM]; in the test with UACC-257 melanoma, 77.2% [100 µM]; with M14 melanoma, 69.1% [100 µM]; with HCT-15 colon, 87.6% [100 µM]; in the test with HT29 colon it was 61.7% [100 µM]. The growth with SNB-75 CNS was 89.6% [100 µM]; in the test with SNB-19 CNS, 90.5% [100 µM]; in the test with U251 CNS it was 79.6% [100 µM]; in the test with PC-3 prostate it was 45.3% [100 µM]; in the test on SK-MEL-5 melanoma it was 41.5% [100 µM]; with UACC-62 melanoma, 57.7% [100 µM]. The growth in the test on LOX IMVI melanoma was 69.3% [100 µM].
For `Clc1ccc2nc(-c3ccc(-c4ccc(/C=N/NC5=NCCN5)cc4)s3)cn2c1`, the growth was 101% in the test on DU-145 prostate; 4.14% (active) with K-562 leukemia; 94.3% in the test on MALME-3M melanoma; 96.3% in the test on MDA-MB-231 breast; 82.5% in the test on RXF 393 renal; 94.2% in the test on SF-268 CNS. The growth in the test on SF-295 CNS is 97.2%; in the test with SF-539 CNS, 83.1%; in the test on UACC-257 melanoma, 101%; in the test with M14 melanoma it was 97.7%; in the test on HCT-15 colon, -27.3% (active); in the test with HT29 colon, 38.8%. The growth in the test on SNB-75 CNS was 83.9%; with SNB-19 CNS, 97.1%; with U251 CNS, 97.5%; in the test on PC-3 prostate, 89.4%; in the test with SK-MEL-5 melanoma, 93%; in the test with UACC-62 melanoma, 102%. Moreover, in the test with LOX IMVI melanoma, the growth is 97.9%.
With `O=C(N[C@@H]1CCCc2ccccc21)[C@H](CCC(=O)N1CCN(C2CCCCC2)CC1)N1C(=O)[C@@H](N2C(=O)OC[C@@H]2c2ccccc2)[C@H]1/C=C/c1ccccc1`, the growth in the test on DU-145 prostate was 57.9%; with K-562 leukemia, 14.6%; in the test on MALME-3M melanoma it was -41.1% (active); in the test on MDA-MB-231 breast, 16.4%; in the test with RXF 393 renal, 23%; in the test with SF-268 CNS it was 15.8%. Besides, the growth with SF-295 CNS is 30.3%; in the test on SF-539 CNS, 4.65% (active); in the test on UACC-257 melanoma, 10.7%; with M14 melanoma, 14.2%; with HCT-15 colon, 12.1%; in the test with HT29 colon it was -14.2% (active). Also, the growth with SNB-75 CNS is 65.7%; in the test on SNB-19 CNS, 39.2%; in the test on U251 CNS it was 30.6%; in the test on PC-3 prostate it was 12.1%; with SK-MEL-5 melanoma it was -93.2% (active); in the test on UACC-62 melanoma, 51%. Besides, the growth in the test with LOX IMVI melanoma is -40.5% (active).
Take `O=[N+]([O-])c1ccc(O)c(-c2nc3ccccc3s2)c1`: the growth in the test on DU-145 prostate was 86.8%; with K-562 leukemia it was 52.7%; in the test on MALME-3M melanoma, 44.7%; in the test on MDA-MB-231 breast, 75.3%; in the test with RXF 393 renal, 107%; with SF-268 CNS, 76.1%. Moreover, the growth in the test with SF-295 CNS is 53.9%; in the test on SF-539 CNS it was 99%; in the test on UACC-257 melanoma it was 83.5%; with M14 melanoma, 83.2%; in the test with HCT-15 colon it was 89%; in the test with HT29 colon, 96.6%. For the same compound, the growth with SNB-75 CNS was 86.9%; with SNB-19 CNS it was 64.1%; in the test with U251 CNS, 71.6%; in the test on PC-3 prostate it was 70.6%; with SK-MEL-5 melanoma, 25.3%; with UACC-62 melanoma, 41.3%. The growth with LOX IMVI melanoma is 61%.
`COCCCNc1nc(NC(=O)c2cc(OC)cc(OC)c2)cc(-c2cccnc2)n1`: the growth is 101% in the test with DU-145 prostate; 86.1% in the test with K-562 leukemia; 112% in the test with MALME-3M melanoma; 69.1% in the test with MDA-MB-231 breast; 97.7% with RXF 393 renal; 100% in the test on SF-268 CNS. Further, the growth was 100% in the test on SF-295 CNS; 88.9% in the test with SF-539 CNS; 106% in the test with UACC-257 melanoma; 107% in the test on M14 melanoma; 90.3% in the test on HCT-15 colon; 95.5% with HT29 colon. In addition, the growth in the test with SNB-75 CNS was 73.1%; in the test with SNB-19 CNS it was 98.3%; in the test on U251 CNS it was 96.8%; in the test on PC-3 prostate, 87.3%; in the test with SK-MEL-5 melanoma, 72.4%; in the test with UACC-62 melanoma, 111%. Also, the figures for the growth in the test on LOX IMVI melanoma and in the test on SK-MEL-28 melanoma were 94.5% and 105%, respectively.
For the compound `Nc1nnc(CSc2nnc3n(Cc4ccccc4)c(=O)c4c5c(sc4n23)CCCC5)s1`, the growth was 110% with DU-145 prostate; 64.1% in the test with K-562 leukemia; 116% with MALME-3M melanoma; 76.5% in the test with MDA-MB-231 breast; 93.2% in the test on RXF 393 renal; 41.2% with SF-268 CNS. Moreover, the growth in the test on SF-295 CNS is 276%; with SF-539 CNS, 105%; in the test with UACC-257 melanoma, 98.5%; in the test with M14 melanoma, 104%; with HCT-15 colon it was 90.4%; in the test with HT29 colon, 102%. Also, the growth in the test on SNB-75 CNS was 98.7%; with SNB-19 CNS, 100%; with U251 CNS, 93.2%; with PC-3 prostate it was 90.6%; with SK-MEL-5 melanoma, 105%; in the test on UACC-62 melanoma it was 82.1%. Also, the growth in the test on LOX IMVI melanoma was 86%.
